# Measurements taken from paper PMC5540273 (PLoS ONE, 2017).
# Test system: T1, LZK
# T1 construct: gene MAP3K13
# Details: concentration: 1 μM, replicates: in singlicate; n = 1
# 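Note: KINOMEscan kinase panel screen.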
row,SMILES,%Inh
1,COc1ccc(CNC(=O)NC2CCN(c3ccnc(Nc4ccc(OC)cc4)n3)C2)cc1 (stereo not shown) [GSK1379727],0%
2,c1ccc(-c2cc(-c3c[nH]nc3-c3ccccn3)ccn2)cc1 [GW576604],10%
3,Cn1cc(-c2ccc3c(c2)CCN3C(=O)Cc2ccccc2Cl)c2c(N)ncnc21 [GSK2608885],0%
4,CNc1ncnc2[nH]ncc12 [SKF-18355],27%
5,Fc1ccc(-c2ncn(CCCN3CCOCC3)c2-c2ccccn2)cc1 [SB-211742],0%
6,NS(=O)(=O)c1cccc(-c2ccc3ncc(N4CCOCC4)nc3c2)c1 [GSK1535721],23%
7,COc1ccc(Nc2nccc(N3CCC(NC(=O)Nc4cc(C)ccc4C)C3)n2)cc1 (stereo not shown) [GSK1379741],0%
8,COCCNC(=O)c1ccc(-c2cc(C(=O)NC3CC3)cc(F)c2C)cc1 [GW868318],5%
9,Cc1nnc(-c2ccc3ncc(-c4ccc(S(C)=O)cc4)n3c2)o1 (stereo not shown),11%
10,c1ccc(-c2n[nH]cc2-c2ccnc3ccccc23)nc1 [GW271431],0%
11,Cn1ccc2ncnc(Oc3ccc(NC(=O)Nc4ccncc4)c(Cl)c3)c21,0%
12,Cc1cn2c(=O)cc(N3CCOCC3)nc2n1Cc1cccc(Cl)c1Cl [GSK2334006],0%
13,Fc1ccc(-c2ncn(CCCN3CCOCC3)c2-c2cccnc2)cc1 [SB-211743],0%
14,Cc1cccc(-c2nc(Nc3ccc4ncsc4c3)c3ccccc3n2)n1 [GW867588],7%
15,Cc1cccc(Cn2ccn3c(=O)cc(N4CCOCC4)nc23)c1 [GSK2297542],0%
16,N#Cc1c(N2CCOCC2)sc(-c2ccn[nH]2)c1-c1ccc(Cl)cc1,20%
17,COc1cc2c(cc1OCCN1CCN(C)CC1)ncc1c3ccc(C#N)cc3[nH]c21,11%

row,SMILES,%Inh
1,CN(C1=C(c2ccccc2)C(=O)NC1=O)c1ccccc1 [SB-334860],0%
2,O=C1NC(=O)C(N2CCc3ccccc32)=C1c1cccc(Cl)c1 [SB-408010],12%
3,O=c1cc(N2CCOCC2)nc2n(Cc3cccc(Cl)c3Cl)c(C3CC3)nn12 [GSK2358994],0%
4,[2H]C([2H])(c1cccc(C(F)(F)F)c1C)n1ccn2c(=O)nc(N3CCOCC3)cc12 [GSK2336394],0%
5,CCc1nc(-c2cccc(C)c2)c(-c2ccnc(NCc3ccccc3)c2)s1,0%
6,Cc1cccc(-c2nc(-c3ccc(S(C)(=O)=O)cc3)sc2-c2ccncc2)c1,8%
7,CCc1ccnc(/C=C/c2n[nH]c3cc(Sc4ccccc4C(=O)NC)ccc23)c1,17%
8,CSc1ccc(-c2cc3ncnc(SCC(=O)O)c3s2)cc1,0%
9,CC(=O)Nc1ccc(COc2ccc(Nc3ccnc4cc(-c5ccccn5)ccc34)cc2)cc1.Cl [GW440148],3%
10,COc1cc2ncn(-c3cc(OCc4sccc4Cl)c(C(N)=O)s3)c2cc1OC [GSK448459],0%
11,Fc1ccc(-c2nn3c(OCC(F)(F)F)cccc3c2-c2ccncc2)cc1 [GW514784],37%
12,CC(C)(C)n1cnc2c(N)ncnc21 [SKF-97359],15%
13,O=C(NCCNc1ccnc(Nc2ccc(F)cc2)n1)c1cc2ccccc2s1 [GSK1379874],0%
14,COc1ccc(S(=O)(=O)NC2CCN(c3cc(C)nc(Nc4cccc(C#N)c4)n3)CC2)cc1.O=C(O)C(F)(F)F [GSK1653539],26%
15,Cc1ccc(C(=O)NCC(N)=O)cc1-n1c(C)cc(OCc2ccc(F)cc2F)c(Br)c1=O,0%
16,Cl.Oc1cccc(Nc2ccnc3cc(-c4ccncc4)ccc23)c1 [GW494601],36%
17,O=C(Nc1n[nH]c2cc(-c3cccc(F)c3)ccc12)C1CC1 [SB-735464],2%
